Reference: PubChem BioAssay (EPA / NIEHS)
“And” between values parts separate entries of the source, which are not always exact repeats. Equal values may be shown once. Results filed as inconclusive are left out. Where a structure was tested more than once in an assay, its records may differ in their call. The source made the active and inactive calls. How the source made its calls: active means hit-call score of the fitted dose curve at least 0.9, where 1 is the maximum; inconclusive means response in the unintended direction; inactive means score below 0.9.

Assays:
[1] = biological target: Luciferin 4-monooxygenase (Photinus pyralis) (UniProt P08659); test: CCTE_Simmons_QuantiLum_inhib_2: CCTE's Firefly Luciferase Inhibition Assay, Simmons Lab (AID 2283767);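 on AC50: potency for inhibitors that lower luciferase luminescence relative to DMSO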
Summary of the method: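 Cell-free recombinant firefly luciferase (5 ng/well) in 200mM potassium phosphate with 1 mg/ml BSA, 30 min at 37C with 8 concentrations from 5 nM to 87.5 uM [final], 0.5% DMSO. Luminescence read after D-luciferin (150uM)/dATP (147uM) reagent injection, pH 7.8; triplicates.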

[2] = ArunA_CellTiter_hNC: Viability Assessment in the ArunA Biomedical's Oris Neural Crest (hNC) Cell Migration Assay (AID 2283752)
Summary of the method: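 Human H9-derived neural crest cells plated on Matrigel (60,000/well) with LIF and bFGF, incubated 16 h, then exposed 72 h to chemical in test medium. Viability measured with CellTiter Aqueous One reagent; loss of signal versus DMSO.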

[3] = ArunA_CellTiter_hNP: Viability Assessment in the ArunA Biomedical's Oris Neural Crest (hNC) Cell Migration Assay (AID 2283753)
Summary of the method: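 H9-derived hNP1 neuroprogenitors, 60,000/well on Matrigel, cultured 16 h, then 72 h chemical exposure in test medium. Cell titer via CellTiter Aqueous One; positive-direction fit vs DMSO.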

[4] = ArunA_Migration_hNP: ArunA Biomedical's Oris Neuroprogenitor (hNP) Cell Migration Assay (AID 2283754)
Summary of the method: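 Human H9-derived hNP1 neuroprogenitors on Matrigel with LIF/bFGF, plated around seeding stoppers for 16 h at 37C; stoppers removed at start of 72 h chemical exposure. Calcein-AM staining, fluorescence 494/517 nm in detection zone; loss-of-signal vs DMSO; cytochalasin D control.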

[5] = ArunA_Migration_hNC: ArunA Biomedical's Oris Neural Crest (hNC) Cell Migration Assay (AID 2283755)
Summary of the method: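 Human H9-derived neural crest stem cells, 60,000/well on Matrigel, 16 h at 37C, then 72 h chemical exposure after seeding-stopper removal. Migration into detection zone read as calcein-AM fluorescence (ex494/em517), relative to DMSO.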

[6] = ArunA_NOG_NucleusCount: ArunA Biomedical's Neurite Outgrowth (NOG) Assay for Nucleus Count (AID 2283756)
Summary of the method: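 Human H9-derived differentiated neurons were exposed for 48 h right after seeding. Hoechst-stained nuclei gated by size and intensity were counted by automated high-content imaging as viable neurons. Loss of signal vs DMSO.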

[7] = ArunA_NOG_NeuriteLength: ArunA Biomedical's Neurite Outgrowth (NOG) Assay for Neurite Length (AID 2283757)
Summary of the method: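 Differentiated human H9-derived neurons were exposed for 48 h from seeding, then stained with Hoechst and βIII-tubulin. Automated high-content imaging gave total neurite length per valid neuron, counting processes >10 um. Loss of signal was scored versus DMSO.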

[8] = ArunA_NOG_NeuritesPerNeuron: ArunA Biomedical's Neurite Outgrowth (NOG) Assay for Neurites Per Neuron (AID 2283758)
Summary of the method: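 Differentiated human H9-derived neurons exposed to chemicals for 48 h from seeding, then stained with Hoechst and βIII-tubulin/DyLight 488. Automated imaging counted neurites (processes >10 um) per valid neuron; loss of signal versus DMSO scored.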

[9] = ArunA_NOG_BranchPointsPerNeurite: ArunA Biomedical's Neurite Outgrowth (NOG) Assay for Branch Points Per Neurite (AID 2283759)
Summary of the method: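 Automated image analysis traced neurites (processes >10 um) from valid cell bodies after Hoechst and βIII-tubulin staining. hNN cells from H9 embryonic stem cells, 48 h exposure. Fitted bidirectionally against DMSO.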

[10] = test system: Thyroperoxidase (TPO), gene 445522; test: CCTE_Simmons_GUA_TPO: CCTE's Guaiacol Assay for Thyroperoxidase (TPO) Inhibition, Simmons Lab (AID 2283750)
Summary of the method: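 Porcine thyroid microsomes (25 ug) in 200mM potassium phosphate, preincubated 30 s at 37C with compound (8 concentrations, 5 nM–87.5 uM) and 35mM guaiacol; 1mM H2O2 starts reaction. Absorbance change at 450nm over first 80 s; loss of signal versus DMSO, three replicates.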

Luciferin 4-monooxygenase (Photinus pyralis), sequence (P08659 whole entry, looked up): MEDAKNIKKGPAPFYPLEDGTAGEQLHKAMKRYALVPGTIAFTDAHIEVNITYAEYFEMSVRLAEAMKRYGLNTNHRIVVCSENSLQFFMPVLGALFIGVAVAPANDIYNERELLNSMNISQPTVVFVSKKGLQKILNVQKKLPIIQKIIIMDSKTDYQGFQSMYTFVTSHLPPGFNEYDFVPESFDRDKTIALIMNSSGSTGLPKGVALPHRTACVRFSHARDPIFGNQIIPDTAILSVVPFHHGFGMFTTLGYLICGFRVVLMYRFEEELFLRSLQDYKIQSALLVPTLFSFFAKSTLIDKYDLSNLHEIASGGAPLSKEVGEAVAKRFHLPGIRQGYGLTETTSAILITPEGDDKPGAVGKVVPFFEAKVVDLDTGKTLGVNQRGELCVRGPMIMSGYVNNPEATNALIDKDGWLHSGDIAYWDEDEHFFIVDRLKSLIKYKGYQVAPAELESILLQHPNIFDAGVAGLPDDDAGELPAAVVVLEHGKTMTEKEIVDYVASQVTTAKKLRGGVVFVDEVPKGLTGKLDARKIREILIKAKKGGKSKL

Cc1occc(=O)c1O
outcome [1]: inactive

Cc1ccc(-c2cc(C(F)(F)F)nn2-c2ccc(S(N)(=O)=O)cc2)cc1
AC50 [2]: 70.4 µM (active)
AC50 [3]: 76.5 µM (active)
AC50 [4]: 81.9 µM (active)
AC50 [5]: 78.7 µM (active)
AC50 [6]: 7.13 µM (active)
AC50 [7]: 12.9 µM (active)
AC50 [8]: 13.9 µM (active)

CCCCCCCCCCCCCCOS(=O)(=O)O
outcome [1]: inactive

O=C1OC(c2ccc(O)cc2)(c2ccc(O)cc2)c2ccccc21
AC50 [4]: 26.9 µM (active)
AC50 [5]: 15.9 µM (active)
outcome [6]: inactive
outcome [1]: inactive

C/C=C/C=C/C(=O)O
outcome [1]: inactive

O=C1O[C@H]([C@H](O)CO)C(O)=C1O
outcome [1]: inactive

COC(=O)[C@H]1[C@H]2C[C@@H]3c4[nH]c5cc(OC)ccc5c4CCN3C[C@H]2C[C@@H](OC(=O)c2cc(OC)c(OC)c(OC)c2)[C@@H]1OC
AC50 [3]: 81.8 µM (active)
outcome [4]: inactive
AC50 [5]: 50 µM (active)
outcome [6]: inactive
outcome [7]: inactive
outcome [8]: inactive
outcome [9]: inactive
outcome [1]: inactive

Cc1cc(Cc2ccc(N)c(C)c2)ccc1N
outcome [1]: inactive

Cc1ccc(C(C)(C)C)c(O)c1
outcome [1]: inactive

CCCCC(CC)COP(=O)(OCC(CC)CCCC)OCC(CC)CCCC (configuration not stated)
outcome [3]: inactive
outcome [4]: inactive
outcome [5]: inactive
outcome [6]: inactive
outcome [7]: inactive
outcome [8]: inactive
outcome [9]: inactive

O=Cc1ccccc1C=O
AC50 [1]: 53.8 µM (active)

Nc1nc(Cl)nc2c1ncn2[C@H]1C[C@H](O)[C@@H](CO)O1
AC50 [2]: 0.354 µM (active)
outcome [2]: inactive
AC50 [3]: 0.345 µM (active)
AC50 [4]: 289 nM (active) and 52.1 nM (active)
AC50 [5]: 120 nM (active) and 32 nM (active)
AC50 [6]: 1.81 µM (active)
AC50 [7]: 1.74 µM (active)
AC50 [8]: 1.58 µM (active)
AC50 [9]: 3.41 µM (active)

O=C1c2c(O)cccc2Cc2cccc(O)c21
outcome [1]: inactive

Oc1ccccc1O
outcome [1]: inactive

Oc1ccc(O)cc1
outcome [1]: inactive

C/C=C/c1ccc(OC)cc1
outcome [1]: inactive

Nc1nc(=S)c2[nH]cnc2[nH]1
AC50 [1]: 11.2 µM (active)

CC(C)NCC(O)c1ccc(O)c(O)c1 (configuration not stated)
AC50 [10]: 7.79 µM (active)
outcome [1]: inactive

S=c1[nH]c2ccccc2s1
outcome [1]: inactive

Cc1c(C)c2c(c(C)c1O)CCC(C)(COc1ccc(CC3SC(=O)NC3=O)cc1)O2 (configuration not stated)
outcome [1]: inactive

Cc1cc(SC2=C(O)C[C@@](CCc3ccc(N)cc3)(C(C)C)OC2=O)c(C(C)(C)C)cc1CO
outcome [1]: inactive
